# Screening data from PubChem.
# Efflux pump inh: inhibitors of Candida efflux pumps in yeast, primary screen, S. cerevisiae, Nile Red, multiplex | S. cerevisiae Candida pump triplex | inhibition, % at 10 µM | actives 0.44% (n = 330,000) | AID 485275, 2010;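 active = plate passing quality check with inhibition over a set limit, or well fluorescence over plate mean plus 4 SD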;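 also: Nile Red retained in pooled yeast measured as flow cytometry median fluorescence; higher means more Nile Red kept so more efflux inhibition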
# PABP FP inh: PABP poly(A) RNA binding inhibitors, primary screen, biochemical, fluorescence polarization, uHTS. Polyadenylate-binding protein 1 (Homo sapiens), P11940. inhibition, % at 35 µM. actives 1% (n = 290,000);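 also: calls also rest on retests at 20 µM and on dose response follow-up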
# ALR H2O2 inh: inhibitors of human ALR sulfhydryl oxidase, primary screen, biochemical, H2O2 detection, HRP-luminol luminescence, single point; inhibition, % (test concentration not listed); purified ALR, DTT oxidation; actives 3.8% (n = 290,000); AID 485317, 2010; FAD-linked sulfhydryl oxidase ALR (Homo sapiens), P55789;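 active = mean replicate inhibition above about 79%, with every replicate also reaching it, limit read from the data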
# Target sequence (P55789 whole entry, looked up): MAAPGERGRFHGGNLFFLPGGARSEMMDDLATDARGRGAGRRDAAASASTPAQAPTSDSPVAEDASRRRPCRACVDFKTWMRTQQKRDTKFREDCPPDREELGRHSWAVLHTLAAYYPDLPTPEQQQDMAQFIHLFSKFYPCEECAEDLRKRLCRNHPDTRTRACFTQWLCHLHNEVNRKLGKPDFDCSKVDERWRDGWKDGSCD
# SUMO HTRF inh: inhibitors of in vitro SUMOylation cascade, primary screen, biochemical, HTRF, uHTS; SUMO-conjugating enzyme UBC9 (Homo sapiens), P63279; HTRF SUMOylation assay, SAE1/SAE2 + UBC9; inhibition, % at 35 µM; actives 0.36% (n = 290,000); AID 2006, 2009; in the data active = inhibition above about 50%, passing the limit was not always enough
# eIF4H FP inh: human eIF4H binding inhibitors, primary screen, translation initiation inhibitor project, biochemical, uHTS, fluorescence polarization | inhibition, % at 35 µM | eIF4H fluorescence polarization binding assay | AID 2012, 2009 | actives 0.94% (n = 290,000);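 also: calls also rest on retests at 20 µM and on dose response follow-up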
# MLLE-PAM2 inh: inhibitors of PABP1 MLLE–PAM2 peptide binding, primary screen, biochemical, fluorescence polarization, FITC-PAM2, GST-MLLE; AID 588489, 2011; actives 0.36% (n = 360,000); inhibition, % at 20 µM; Polyadenylate-binding protein 1 (Homo sapiens), P11940; in the data active = inhibition above about 35%, passing the limit was not always enough
# Numbers stand for hits; - = inactive; . = no result shown. Shown are actives, neighbours in structure and some others; about 4.7% of the full set was active somewhere. Unless noted, no rule for the calls is given here.
SMILES,Efflux pump inh,PABP FP inh,ALR H2O2 inh,SUMO HTRF inh,eIF4H FP inh,MLLE-PAM2 inh
COc1ccc(N2C(=O)/C(=C/N(C)C)NC2=S)cc1,-,-,-,-,-,-
CC(CCc1ccco1)NC(=O)c1cccc2c1C(=O)N(C1CCCCC1)C2 (stereo not given),-,-,-,-,-,-
Cc1ccccc1OCCSCc1nc2ccccc2[nH]1,-,-,-,-,-,-
CC1CC(C)CN(C(=O)CCNS(=O)(=O)c2cccs2)C1 (stereo not given),-,-,-,-,-,-
CCOC(=O)N1CCN(S(=O)(=O)N2CCCC(C(=O)NCc3cccc(OC)c3)C2)CC1 (stereo not given),-,-,-,-,-,-
O=C(O)c1ccc(-c2ccc(/C=C3\NC(=O)N(Cc4ccc(Cl)cc4)C3=O)o2)cc1,.,51,.,-,73,-
CC(=O)c1ccc(OCC(C)C)c(Cc2c(O)nc(N)[nH]c2=O)c1,-,-,-,-,-,-
O=C1CCCN1CC(O)CS(=O)(=O)Cc1ccccc1Cl (stereo not given),-,-,-,-,-,-
Nc1ccc(S(=O)(=O)NNC(=O)C(=O)NNc2ccccn2)cc1,-,-,99,-,-,-
COc1cc(C)c(CN2CCN(CC(=O)Nc3ccccc3C(=O)NC3CC3)CC2)cc1OC,-,.,-,.,.,-
COc1ccccc1N1CCN(C2=Nc3cccc4cccc2c34)CC1,-,-,-,-,-,-
CCOC(=O)c1ccccc1N1C(=O)CSC1=S,-,-,-,-,-,41
Cc1ccc(NC(=S)NNc2ncc(C(F)(F)F)cc2Cl)cc1,-,-,-,-,-,-
O=C(CSc1nc(O)cc(=O)n1-c1ccccc1)Nc1ccc(Br)cn1,-,-,-,-,-,-
COc1ccc(-c2csc(Cc3nnc4n3CCCCC4)n2)cc1OC,-,-,97.5,-,-,-
COCC(C)n1c(SCC(=O)Nc2nccs2)nc2ccccc2c1=O (stereo not given),-,.,-,.,.,44.0
CCOCCCNC(=S)Nc1ccc2nc(N3CCOCC3)cc(C)c2c1,-,-,99.1,-,-,-
Cc1ccc(S(=O)(=O)Nc2cc(Cl)c(O)c3ncccc23)cc1,-,-,-,-,-,40.7
Nc1nc(CN2CCN(C(=O)c3ccco3)CC2)nc(Nc2cccc(Cl)c2)n1,-,-,95,-,-,-
COc1cccc(NC(=O)C(c2ccccc2)N2CCCCC2)c1 (stereo not given),-,95.8,-,-,8.5,-
CCOC(=O)c1cnc2ccc(OC)cc2c1Nc1ccc(N2CCN(C)CC2)cc1,-,-,99,-,-,-
O=C(CN1C(=O)CCC1=O)Nc1cccc(NC(=O)CN2C(=O)CCC2=O)c1,-,-,-,-,-,-
Cc1cccc(C(=O)Nc2nnc(-c3ccncc3)o2)c1,-,-,97.2,-,-,-
CC(C)c1ccc(NC(=O)CSc2nc3ncccc3[nH]2)cc1,-,-,-,-,-,-
Cc1ccc(-c2nnc(Nc3ccc4c(c3)OCO4)c3ccccc23)cc1S(N)(=O)=O,-,-,.,-,-,-
SMILES,Efflux pump inh,PABP FP inh,ALR H2O2 inh,SUMO HTRF inh,eIF4H FP inh,MLLE-PAM2 inh
CSc1nc(Cl)cc(Nc2ccc(O)cc2)n1,-,-,99.2,-,-,-
Cc1ccc(S(=O)(=O)N2CC3(O)CN(C(=O)OC(C)C)N(C(=O)OC(C)C)CC3(OC(=O)NCc3ccco3)C2)cc1 (stereo not given),.,.,.,.,.,-
COc1ccc(C(C#N)=C2C=CC(=NO)C=C2)cc1,-,-,96,-,-,-
O=C(NCc1cccc(Cl)c1)C1Cc2c(-c3ccc(Cl)cc3)ccnc2O1 (stereo not given),.,.,.,.,.,-
Cc1ccc(C2C3=C(CCCC3=O)Nc3[nH]c(=S)[nH]c(=O)c32)cc1 (stereo not given),-,-,.,-,-,-
Cc1c(NC(=O)COC(=O)c2cccc(F)c2)c(=O)n(-c2ccccc2)n1C,.,.,.,.,.,-
